Potency and outcome data for 19 compounds are collected here from PubChem BioAssay (Tox21).

A short description of assay [1]: qHTS assay to identify small molecule antagonists of the estrogen receptor alpha (ER-alpha) signaling pathway using the BG1 cell line in the presence of 0.1 nM 17-beta-estradiol - cell viability counter screen (AID 1259241). Further: nearly all actives have a fitted effect of over 40% in size. Further: potency means the concentration at half of the fitted maximal effect. Put shortly:
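VM7Luc4E2 cells (endogenous full-length ER-alpha, 4xERE-luciferase), cultured 5 days in charcoal-stripped serum, exposed to compounds with 0.1 nM 17beta-estradiol (final) for 22 hr at 37C. Viability read in same wells as live-cell protease fluorescence after 30 min.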
On the technique in general: In qHTS, concentration-response curves come from the screen itself.

The nature of assay [2]: qHTS assay to identify small molecule antagonists of the androgen receptor (AR) signaling pathway using the MDA cell line in the presence of 0.5 nM R1881 - cell viability counter screen (AID 1259242). Further: nearly all actives have a fitted effect of over 45% in size. A digest of the protocol:
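Human breast carcinoma MDA-kb2 cells, cultured without CO2, receive compounds alongside 0.5 nM (final) R1881 agonist. After 16 hr at 37C, viability is taken as live-cell protease signal.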

The target of assay [3] is Estrogen receptor (Homo sapiens) (UniProt P03372). Put plainly: qHTS assay to identify small molecule antagonists of the estrogen receptor alpha (ER-alpha) signaling pathway using the BG1 cell line in the presence of 0.1 nM 17-beta-estradiol (AID 1259244). Further: nearly all actives have a fitted effect of over 50% in size. A digest of the protocol: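 Seeding of stripped-serum-adapted VM7Luc4E2 cells, 24 h attachment, compound transfer, then 0.1 nM final 17beta-estradiol; after 22 h incubation, ONE-Glo reagent and luminescence reading.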
Chain of Estrogen receptor (Homo sapiens) (P03372 whole entry, looked up): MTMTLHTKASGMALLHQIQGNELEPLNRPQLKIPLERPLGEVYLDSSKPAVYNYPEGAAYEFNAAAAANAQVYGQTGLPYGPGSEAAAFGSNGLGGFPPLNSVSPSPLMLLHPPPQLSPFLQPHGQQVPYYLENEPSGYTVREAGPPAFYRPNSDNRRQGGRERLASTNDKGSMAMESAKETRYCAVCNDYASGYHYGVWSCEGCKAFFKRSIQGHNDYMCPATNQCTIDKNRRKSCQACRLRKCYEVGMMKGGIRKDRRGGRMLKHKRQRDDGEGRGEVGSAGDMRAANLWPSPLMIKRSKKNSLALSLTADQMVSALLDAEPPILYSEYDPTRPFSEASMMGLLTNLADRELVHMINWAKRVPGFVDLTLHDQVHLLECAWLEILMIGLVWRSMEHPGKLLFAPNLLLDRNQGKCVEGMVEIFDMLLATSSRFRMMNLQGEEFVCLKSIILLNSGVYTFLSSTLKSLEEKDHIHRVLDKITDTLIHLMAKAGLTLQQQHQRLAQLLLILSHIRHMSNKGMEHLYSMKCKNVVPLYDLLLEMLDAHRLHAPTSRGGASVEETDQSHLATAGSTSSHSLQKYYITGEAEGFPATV

The nature of assay [4]: qHTS assay to identify small molecule HDAC inhibitors (AID 1259364). Further: potency means the concentration at half of the fitted maximal effect.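 Further: wild-type HCT-116 cells with endogenous class I/II HDAC activity; nearly all actives have a fitted effect of over 45% in size.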 A digest of the protocol: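 After a 2 hr compound incubation (37C, 5% CO2), HCT-116 cells seeded at 1,500/well the day before received HDAC-Glo reagent; signal read as luminescence after 30 min at room temperature.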
The nature of assay [5]: qHTS assay to identify small molecule HDAC inhibitors - cell viability counter screen (AID 1259365). Further: series mostly up to about 92 µM; nearly all actives have a fitted effect of over 50% in size. Put shortly:
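Wild-type HCT-116 cells, 1,500/well, cultured overnight, then compound-treated 2 h at 37 C. Viability measured as ATP luminescence with CellTiter-Glo after 30 min at room temperature.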

A short description of assay [6]: qHTS assay to identify small molecule agonists of the sonic hedgehog signaling (Shh) pathway - cell viability counter screen (AID 1259366). Further: nearly all actives have a fitted effect of over 50% in size. A digest of the protocol: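 NIH/3T3-derived Gli1-Luc reporter cells, 2,000 per well, received compound after 4 h and were treated about 23 h at 37C. Viability measured in the same wells by CellTiter-Fluor fluorescence after 1 h.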

A short description of assay [7]: qHTS assay to identify small molecule antagonists of the sonic hedgehog signaling (Shh) pathway - cell viability counter screen (AID 1259367). Further: nearly all actives have a fitted effect of over 55% in size. Further: potency means the concentration at half of the fitted maximal effect. Put shortly: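 Conditioned medium drove Shh signaling in 3T3 Gli1-Luc cells exposed to compounds at 37C and 5% CO2. Viability was determined from CellTiter-Fluor fluorescence, with reagent incubated 1 hr after 23 hr of treatment.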

Assay [8] in a line: qHTS assay to identify small molecule agonists of the sonic hedgehog signaling (Shh) pathway (AID 1259368; calls by dose curve; further: nearly all actives have a fitted effect of over 15% in size; further: potency means the concentration at half of the fitted maximal effect). A digest of the protocol:
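Stable NIH/3T3 Gli1-Luc reporter clone; 24 hr cpd exposure after a 4 hr settling period; luminescence endpoint.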

Assay [9] is described as follows: qHTS assay to identify small molecule phospholipidosis (PLD) inducers (AID 1259344; active means well fitted curve in the direction sought with a large enough effect; an effect the other way counts as inactive or inconclusive). A digest of the protocol:
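After 4 h attachment on collagen I, HepG2 cells were dosed with compound alongside LipidTOX Red, kept 24 h at 37 C, fixed, and imaged for lamellar phospholipid pits.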

Values without a mark were called inactive. Results filed as inconclusive are left out. Activity calls are given as the source filed them. Unless noted, the call rests on the fitted dose curve; in most records, active means well fitted curve in the direction sought with a large enough effect in the repeat runs; inconclusive means weak or mixed curves; inactive means no such curve, though single readings can be large; an effect the other way counts as inactive or inconclusive.

`CN(CCCN1c2ccccc2CCc2ccccc21)CC(=O)c1ccc(Cl)cc1`: the Potency result in [1], in assay [3], in assay [4], in assay [6], in [7] and in assay [8] was “inactive” throughout. Moreover, the result in [2] and in assay [5] was inactive.

Consider `CCCc1c2oc(C(=O)O)cc(=O)c2cc2c(=O)cc(C(=O)O)n(CC)c12`, for which the Potency entry in assay [1], in assay [3], in [4] and in assay [6] was “inactive” throughout. Further, the outcome in assay [2] and in assay [5] was inactive.

For `O=c1[nH]c(=O)n([C@H]2C[C@H](O)[C@@H](CO)O2)cc1C(F)(F)F`, the Potency entry in assay [1], in [3], in [4], in assay [6] and in [8] was “inactive” throughout. Further, the result in [2], in assay [9] and in assay [5] was inactive.

As to `O=C1CCCCCCCCCCC(=O)OCCO1`, the Potency entry in assay [1], in assay [3], in [4], in assay [6], in assay [7] and in assay [8] was “inactive” in each case. Besides, the result in assay [2] and in assay [5] was inactive.

As for `CCCCCCCCCC/C=C/C#N`, the Potency result in assay [1], in [3], in assay [4], in assay [6], in [7] and in assay [8] was “inactive” in each case. Moreover, the outcome in assay [2] and in [5] was inactive.

Consider `O=C(C(Cl)Cl)N1CCOC12CCCCC2`, for which the Potency result in [1], in assay [3], in assay [4], in assay [6] and in assay [7] was “inactive” throughout. Also, the result in assay [2] and in assay [5] was inactive.

Consider `O=C1CCN(c2ccccc2)N1`, for which the Potency result in [1], in assay [3], in [4] and in [6] was “inactive” in each case. Moreover, the outcome in assay [2] and in assay [5] was inactive.

Consider `C=C(C)C(=O)OCCOP(=O)(O)O`, for which the Potency result in assay [1], in assay [3], in assay [4], in assay [6], in assay [7] and in assay [8] was “inactive” in each case. Besides, the outcome in assay [2] and in assay [5] was inactive.

On to `COc1nc(C)nc(NC(=O)NS(=O)(=O)c2ccccc2OCCCl)n1`, for which the Potency result in assay [1], in [3], in [4], in [6], in assay [7] and in assay [8] was “inactive” throughout. In addition, the result in assay [2] and in assay [5] was inactive.

As to `O=C1CCCc2ccccc21`, the Potency entry in assay [1], in assay [3], in assay [4], in assay [6], in assay [7] and in [8] was “inactive” in each case. Also, the result in assay [2] and in [5] was inactive.

On to `CC(C)C(=O)OC/C=C/c1ccccc1`, for which the Potency entry in [1], in assay [3], in assay [4], in [6], in [7] and in assay [8] was “inactive” in each case. Moreover, the result in assay [2] and in [5] was inactive.

Take `COc1ccc(Nc2ccc(OC)cc2)cc1`: the Potency result in assay [1], in assay [3] and in [6] was “inactive” in each case. Also, the result in assay [2] and in assay [5] was inactive. For the same compound, the Potency in assay [4] is 27.8 µM (active).

Regarding `Cc1cc2c(s1)Nc1ccccc1N=C2N1CCN(C)CC1`, the values for the Potency in assay [1] and in assay [7] were 13.3 µM (active) and 5.31 µM (active), respectively. Further, the result in assay [2], in assay [9] and in assay [5] was inactive. Besides, the Potency entry in [3] and in assay [4] was “inactive” each time.

Consider `C=CCCCCCCCCO`, for which the Potency entry in assay [1], in assay [3], in assay [4], in assay [6], in [7] and in assay [8] was “inactive” throughout. In addition, the outcome in assay [2] and in assay [5] was inactive.

Consider `CO[Si](C)(C)OC`, for which the Potency result in assay [1], in [3], in assay [4], in assay [6], in assay [7] and in assay [8] was “inactive” throughout. Also, the result in assay [2] and in [5] was inactive.

Consider `CC(=O)OC1C2(C)CCC(C2)C1(C)C` (configuration not stated), for which the Potency result in [1], in assay [3], in [4], in assay [6] and in assay [7] was “inactive” each time. For the same compound, the result in assay [2] and in assay [5] was inactive.

For `Clc1cccc(-c2cc(Cl)cc(Cl)c2)c1`, the Potency result in [1], in [3], in [4], in assay [6] and in assay [7] was “inactive” throughout. For the same compound, the result in assay [2] and in assay [5] was inactive.

`CC1(C)O[C@@H]2C[C@H]3[C@@H]4CCC5=CC(=O)CC[C@]5(C)[C@@]4(F)[C@@H](O)C[C@]3(C)[C@]2(C(=O)CCl)O1`: the Potency result in [1], in [3], in assay [4] and in [7] was “inactive” each time. The outcome in assay [2], in [9] and in [5] was inactive. Besides, in assay [8], the Potency was 13.3 µM (active).

For the compound `CC(C)OC(C)C`, the Potency result in assay [1], in [3], in assay [4], in assay [6], in assay [7] and in [8] was “inactive” in each case. The result in [2] and in [5] was inactive.
